Test results as given in PubChem BioAssay AID489008 (National Center for Advancing Translational Sciences (NCATS), 2010).
Records with an inconclusive call do not appear. The source made the active and inactive calls. Calls follow the shape of the dose curve; as a rule, active = well fitted inhibition curve with a large enough effect; inconclusive = small, poorly fitted or top-dose-only effect; inactive = flat fitted curve, though single readings scatter.

These molecules were tested against Ferritin light chain (Equus caballus) (UniProt P02791) (assay: Confirmation Assay for Identification of Novel General Anesthetics). Conditions: apoferritin 1-aminoanthracene fluorescence displacement.
How it was run: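 Competitive displacement of profluorescent 1-aminoanthracene from 10 uM horse-spleen apoferritin in 50% saturated 1-AMA/PBS; 10 min RT, fluorescence Ex 380/Em 535. Normalized to free 1-AMA and complex; four-parameter Hill fit.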
Also: nearly all actives have a fitted effect of over 40% in size.
Potency is read from the fitted curve at half-maximal effect.

Ferritin light chain (Equus caballus), sequence (P02791 2-175 limits assumed): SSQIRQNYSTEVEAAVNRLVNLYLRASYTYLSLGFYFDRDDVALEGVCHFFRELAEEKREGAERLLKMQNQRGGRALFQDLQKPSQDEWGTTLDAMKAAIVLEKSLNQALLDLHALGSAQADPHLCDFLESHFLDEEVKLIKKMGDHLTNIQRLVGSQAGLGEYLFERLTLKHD

Potency, active:
O=C(CCl)Nc1ccc(N2CCCCCC2)cc1 15.8 µM
NS(=O)(=O)c1cccnc1Nc1cccc(C(F)(F)F)c1 10 µM
CCN(CC)C(=S)SCC(=O)c1ccccc1 28.2 µM
O=C(CSc1ccccc1)N1CCc2ccccc21 20 µM
NC(=O)COC(=O)CC12CC3CC(CC(Br)(C3)C1)C2 17.8 µM
Fc1cnc(Cl)nc1NC1CCCCC1 12.6 µM
Cc1ccc(OCc2cc(C(=O)N3CCCCCCC3)no2)cc1C 22.4 µM
Cc1ccc(CNc2ccc(CNc3ncn[nH]3)cc2)cc1 20 µM
ON1C(c2ccc(Cl)cc2Cl)N(O)[C@H]2CCCC[C@H]21 (some centres undefined) 7.94 µM
CCN(CC)S(=O)(=O)c1ccc(C)c(C)c1 22.4 µM
Cc1cc(C)c(C)c(OCC(=O)N2CCCCCC2)c1 17.8 µM
Cc1ccccc1Oc1ccccc1N 15.8 µM
O=C(c1csc2ccccc12)N1CCCCCC1 31.6 µM
Cc1ccc(Cn2cccc(NC(=O)NC3CCCCC3)c2=O)cc1 15.8 µM
O=C(NCc1ccccc1)Nc1cccn(Cc2ccccc2)c1=O 8.91 µM
c1cnc(NC2C3CC4CC(C3)CC2C4)nc1 (centres undefined) 6.31 µM
COc1cc(C(=O)O[C@@H]2CC3CC[C@]2(C)C3(C)C)ccc1O 14.1 µM
N#Cc1ccccc1NCc1ccccc1 11.2 µM
NCCOc1ccc(C2CCCCC2)cc1 7.94 µM
